Compound activity: PubChem, National Center for Advancing Translational Sciences (NCATS)
MCF10A rereplic – induces DNA re-replication in MCF 10a normal breast cells | 350,000 compounds, 2.9% hits | Potency, µM (titrated, usually from 46.1 µM), for the others: top-dose activity, positive = re-replication, actives largely listed as activators | AID 624296 | MCF 10A DNA re-replication, Hoechst nuclear intensity, 48 h; note: % of control where 0% means no effect; nearly all actives have a fitted effect of over 50% in size
SW480 rereplic – inducers of DNA re-replication in SW480 colon cancer cells; AID 624297; 340,000 compounds, 1.8% hits; SW480 DNA re-replication, Hoechst DNA content imaging, 48 h; Potency, µM (series often up to 46.1 µM), inactives show top-dose re-replication activation, usual class: activators; note: % of control where 0% means no effect; nearly all actives have a fitted effect of over 55% in size
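Quantitative HTS format with DMSO vehicle controls; 48 hr drug incubation at 37 C, then 40 min Hoechst staining and scanning imager measurement at 405 nm excitation.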
KB-V1 MDR tox – KB-V1 MDR subline cytotoxicity. KB-V1 MDR cells viability, CellTiter-Glo, 72 h. Potency, µM (doses to about 46.1 µM), usual class: cytotoxic. 400,000 compounds, 3.4% hits. AID 1347076; note: % is set by controls: 0 for no effect and ±100 for the full control effect; nearly all actives have a fitted effect of over 60% in size
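Potencies derive from concentration-effect curves fitted to normalized luminescence (CellTiter-Glo) of KB-V1 cells treated for 72 h at 37 degrees C in phenol-red-free DMEM containing 10% FBS.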
ELG1 DNA repair – ELG1-dependent DNA repair inhibition | AID 504467 | Potency, µM (doses to about 46.1 µM), without a hit: at the highest dose activity change, negative = inhibition, most hits filed as inhibitors | HEK293T ELG1-luciferase reporter, luminescence, 16 h; DNA damage induced by 5-fluorouridine | 330,000 compounds, 2.3% hits; note: % is set by controls: 0 for no effect and ±100 for the full control effect; nearly all actives have a fitted effect of over 55% in size
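Quantitative HTS, concentration-response format. 2,000 cells/well co-treated with 5-fluorouridine and compound, 16 hr in 5% CO2 at 37 °C; ONE-Glo luminescence read after 30 min.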
KB-3-1 tox – KB-3-1 parental cell cytotoxicity | Potency, µM (highest dose often 46.1 µM), hits mostly cytotoxic | AID 1347075 | KB-3-1 viability, CellTiter-Glo ATP luminescence, 72 h | 400,000 compounds, 1.4% hits; note: % is set by controls: 0 for no effect and ±100 for the full control effect; nearly all actives have a fitted effect of over 60% in size
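Screening of KB-3-1 cells (DMEM, 10% FBS, phenol-red free) ran from lowest to highest compound concentration; after 72 h at 37 °C viability was read luminescently and curves fitted.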
ELG1 FLuc counter – luciferase inhibition in cell-free luciferin readout for ELG1 hits | Potency, µM (highest dose often 46.1 µM), for the others: at the highest dose activity change, negative = inhibition, actives largely listed as inhibitors | 350 compounds, 3% hits | cell-free firefly luciferase luminescence counter-screen, ViewLux | shares compounds with ELG1 DNA repair; note: % is set by controls: 0 for no effect and ±100 for the full control effect
ELG1-Luc inh – inhibits ELG1-dependent DNA repair in HEK293T cells, confirmed. Potency, µM (titrated, usually from 46.1 µM), for inactives: top-dose activity change, negative = inhibition, actives largely listed as inhibitors. 670 compounds, 68% hits. shares compounds with ELG1 DNA repair. HEK293T ELG1-luciferase levels, luminescence; cells co-treated with 5-fluorouridine. AID 624248; note: % is set by controls: 0 for no effect and ±100 for the full control effect; nearly all actives have a fitted effect of over 55% in size
Target sequence (Q96QE3 whole entry, looked up): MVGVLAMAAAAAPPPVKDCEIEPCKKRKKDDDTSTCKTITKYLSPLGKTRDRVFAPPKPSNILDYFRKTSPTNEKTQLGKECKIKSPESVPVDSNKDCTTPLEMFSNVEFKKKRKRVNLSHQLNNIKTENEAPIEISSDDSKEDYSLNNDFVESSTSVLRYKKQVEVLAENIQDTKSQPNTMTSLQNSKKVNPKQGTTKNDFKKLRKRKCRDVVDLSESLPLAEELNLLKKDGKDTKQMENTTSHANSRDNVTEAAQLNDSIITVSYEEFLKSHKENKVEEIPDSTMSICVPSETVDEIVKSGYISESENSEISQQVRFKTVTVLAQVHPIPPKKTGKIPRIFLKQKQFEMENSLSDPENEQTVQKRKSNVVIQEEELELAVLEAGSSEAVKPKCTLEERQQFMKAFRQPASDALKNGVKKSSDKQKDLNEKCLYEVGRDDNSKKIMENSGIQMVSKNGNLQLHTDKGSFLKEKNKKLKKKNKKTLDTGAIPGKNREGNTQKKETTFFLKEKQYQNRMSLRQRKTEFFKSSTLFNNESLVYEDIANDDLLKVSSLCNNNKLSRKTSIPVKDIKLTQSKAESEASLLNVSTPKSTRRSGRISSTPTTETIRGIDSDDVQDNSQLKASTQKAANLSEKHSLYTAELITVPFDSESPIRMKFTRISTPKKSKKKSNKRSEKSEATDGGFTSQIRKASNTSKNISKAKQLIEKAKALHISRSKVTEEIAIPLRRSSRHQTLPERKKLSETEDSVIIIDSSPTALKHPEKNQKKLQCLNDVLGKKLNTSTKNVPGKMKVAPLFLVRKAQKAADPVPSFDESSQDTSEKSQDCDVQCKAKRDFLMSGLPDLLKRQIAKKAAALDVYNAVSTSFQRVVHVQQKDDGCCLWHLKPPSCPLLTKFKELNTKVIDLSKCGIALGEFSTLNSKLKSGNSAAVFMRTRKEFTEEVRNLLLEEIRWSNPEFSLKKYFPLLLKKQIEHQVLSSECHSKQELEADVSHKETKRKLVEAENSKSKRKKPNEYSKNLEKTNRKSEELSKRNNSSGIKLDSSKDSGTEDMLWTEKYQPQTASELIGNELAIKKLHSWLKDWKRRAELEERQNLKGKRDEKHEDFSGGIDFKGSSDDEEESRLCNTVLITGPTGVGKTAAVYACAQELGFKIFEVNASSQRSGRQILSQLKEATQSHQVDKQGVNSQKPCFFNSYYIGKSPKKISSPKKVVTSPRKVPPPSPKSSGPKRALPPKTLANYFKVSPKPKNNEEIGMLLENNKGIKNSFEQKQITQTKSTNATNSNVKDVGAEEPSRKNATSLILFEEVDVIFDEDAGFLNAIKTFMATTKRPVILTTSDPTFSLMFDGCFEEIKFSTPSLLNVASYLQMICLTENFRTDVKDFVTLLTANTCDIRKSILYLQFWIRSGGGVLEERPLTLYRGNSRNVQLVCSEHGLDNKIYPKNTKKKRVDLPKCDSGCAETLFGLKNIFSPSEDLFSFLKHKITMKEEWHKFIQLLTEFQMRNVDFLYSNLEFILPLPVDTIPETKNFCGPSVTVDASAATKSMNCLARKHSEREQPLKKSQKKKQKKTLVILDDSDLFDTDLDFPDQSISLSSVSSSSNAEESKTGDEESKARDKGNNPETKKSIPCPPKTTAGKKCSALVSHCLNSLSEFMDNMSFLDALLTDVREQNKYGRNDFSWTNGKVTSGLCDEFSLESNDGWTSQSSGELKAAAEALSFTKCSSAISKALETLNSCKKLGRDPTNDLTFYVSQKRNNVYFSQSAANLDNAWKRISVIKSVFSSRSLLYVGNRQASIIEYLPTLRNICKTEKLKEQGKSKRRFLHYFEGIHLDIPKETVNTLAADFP
ELG1 MMS Luc – confirmation of human ELG1 repair inhibitors, MMS stimulated. Potency, µM (titrated, usually from 46.1 µM), without a hit: at the highest dose activity change, negative = inhibition, hits mostly inhibitors. shares compounds with ELG1 DNA repair. AID 624249. 670 compounds, 53% hits. HEK293T luciferase-tagged ELG1 level, MMS stimulated; note: % is set by controls: 0 for no effect and ±100 for the full control effect; nearly all actives have a fitted effect of over 60% in size
ELG1 5FU viab – confirmation of ELG1 repair inhibitors: viability with 5FU; shares compounds with ELG1 DNA repair; cell viability with 5-FU, ELG1-dependent repair; Potency, µM (series often up to 46.1 µM), inactives show top-dose activity change, negative = viability loss, most hits filed as cytotoxic; 670 tested, under 10 active; AID 624250;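 note: ELG1-luc HEK293T cells cotreated with 5-fluorouridine at 10 µM final; viability measured 16 h after compound addition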
ELG1 MMS cell – confirmation of ELG1 repair inhibitors: viability with MMS | Potency, µM (top dose mostly 46.1 µM), for the others: at the highest dose activity change, negative = viability loss, most hits filed as cytotoxic | Cell viability with MMS, ELG1-dependent DNA repair | 670 compounds, 33% hits | shares compounds with ELG1 DNA repair;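 note: ELG1-luc HEK293T cells co-treated with 10 µM MMS; viability read 16 h after compound addition; % is set by controls: 0 for no effect and ±100 for the full control effect; nearly all actives have a fitted effect of over 60% in size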
Cell viab unstim – affects unstimulated cell viability, ELG1 hit counter-screen | shares compounds with ELG1 DNA repair | cell viability counter-screen, unstimulated, luminescence | Potency, µM (doses to about 45.9 µM), without a hit: at the highest dose activity change, negative = loss of viability, most hits filed as cytotoxic | 900 compounds, 8% hits | AID 624252;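 note: compound exposure lasted 16 hours before reading; % is set by controls: 0 for no effect and ±100 for the full control effect; nearly all actives have a fitted effect of over 55% in size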
FLuc biochem – inhibits purified firefly luciferase, counter-screen for ELG1 hits; shares compounds with ELG1 DNA repair; purified firefly luciferase, luminescence counter-screen; Potency, µM (top dose mostly 57.5 µM), without a hit: top-dose activity, negative = inhibition, actives largely listed as inhibitors; 350 compounds, 10% hits; note: % is set by controls: 0 for no effect and ±100 for the full control effect
* = called active by the depositor; i = inactive; ? = inconclusive; · = not tested or not shown; [ ] = dose if it differs, or a comment. Only some compounds are listed: those with a hit (about 8.1% of all), similar ones and a draw of the others. Calls come from the whole dose curve; as a rule, active = well fitted curve in the direction sought with a large enough effect; inconclusive = small, poorly fitted or top-dose-only effect, or another doubt; inactive = no such curve, though single readings can be large; an effect the other way counts as inactive or inconclusive. Potency is the fitted concentration of half-maximal effect.

SMILES	MCF10A rereplic	SW480 rereplic	KB-V1 MDR tox	ELG1 DNA repair	KB-3-1 tox	ELG1 FLuc counter	ELG1-Luc inh	ELG1 MMS Luc	ELG1 5FU viab	ELG1 MMS cell	Cell viab unstim	FLuc biochem
OCCNCC(O)CN1c2ccccc2Sc2ccccc21 (configuration not stated)	-0.7%	3.6%[9.22 µM]	i	-7.9%	i	·	·	·	·	·	·	·
O=C(N/N=C/c1sc(N2CCOCC2)nc1-c1ccccc1)c1cccc(S(=O)(=O)N2CCOCC2)c1	?	20.6µM*	i	4.61µM*	4.11µM*	·	3.97µM*	6.28µM*	0.4%	?	?	·
COC(=O)C1C(=O)C=C(N2CCOCC2)CC1(C)C (configuration not stated)	-4.7%	2.9%	i	4.11µM*	i	·	25.4%	31.8%	-1.4%	-1.0%	-1.5%	·
Nc1nc2ccccc2n1/N=C/c1cccnc1	2.8%	-2.4%	i	·	i	·	·	·	·	·	·	·
COC(=O)CSc1ncccc1-c1nc2ccccc2[nH]1	3.0%	2.9%	?	?	i	·	·	·	·	·	·	·
COc1cccc(CN(C)C(=O)C(Cc2ccccc2)NC(=O)c2ccccc2)c1OC (configuration not stated)	17.0%	-37.0%	?	?	i	·	·	·	·	·	·	·
COc1cccc2c1C(=O)/C(=C\c1ccc(N(C)C)cc1)C2	·	·	?	·	i	·	·	·	·	·	?	·
Cc1cc(NNC(=O)Nc2cccc(Cl)c2)nc2c1c(C)nn2C	·	·	·	0.731µM*	·	-7.5%	?	0.792µM*	-1.9%	0.997µM*	-10.3%	-0.6%
COC(=O)c1ccc2c(=O)[nH]c(CSc3nnc(C(F)(F)F)n3C)nc2c1	-4.0%	-5.0%	i	-14.8%	i	·	·	·	·	·	·	·
CCn1c(SCc2ccc(C(=O)OC)o2)nnc1-c1c[nH]c2ccccc12	1.8%	-7.0%	i	?	i	·	·	·	·	·	·	·
O=C(c1ccc(Cl)c(S(=O)(=O)N2CCOCC2)c1)N1CCN(c2ccccc2)CC1	?	1.1%	?	0.082µM*	i	47.8%	?	-2.0%	-6.7%	-17.0%	?	-7.0%
COc1ccc(NC(=O)C2CCN(c3ncnc4c3nc3n4CCCCC3)CC2)cc1Cl	17.0%	?	i	1.83µM*	i	7.5%	3.15µM*	?	?	?	?	-4.3%
O=S(=O)(c1cc(F)ccc1F)N1CCN(c2ncnc3ccccc23)CC1	5.8µM*	18.4µM*	9.2µM*	4.61µM*	5.17µM*	·	6.28µM*	2.23µM*	-14.3%	2.5µM*	?	·
Cc1ccc(NC(=O)c2nc[nH]c2C(=O)NCCCCNC(=O)c2[nH]cnc2C(=O)Nc2ccc(C)cc2)cc1	-1.3%	-0.6%	?	0.731µM*	?	-0.3%	1.26µM*	1.77µM*	-23.1%	?	-11.9%	-3.1%
O=C(NCc1ccc2c(c1)OCO2)c1ccc(CS(=O)(=O)Cc2cccc(Cl)c2)o1	1.2%	·	?	?	?	·	·	·	·	·	·	·
CN1CCN(c2nc(-c3ccncc3)nc3ccccc23)CC1	?	?	?	-15.9%	i	17.6%	?	?	-15.7%	-5.3%	?	0.4%
COCCNC(=O)c1cn(C)c2ccc(S(=O)(=O)N3CCCCC3)cc2c1=O	20.9%	-8.2%	i	2.91µM*	23.1µM*	·	?	?	-1.6%	-15.3%	?	·
COc1ccc(CCNC(=S)NC(=O)c2cc(OC)c(OC)c(OC)c2)cc1OC	?	-7.5%	i	1.83µM*	i	·	2.5µM*	0.5%	?	-1.1%	?	·
CC(C)CN(C)c1ccc(/C=C2\C=Cc3ccccc32)cc1	·	·	i	·	i	·	·	·	·	·	?	·
CC(C)(C)OC(=O)NCc1ccc(NC(=O)c2nc[nH]c2C(=O)NCCCCCCNC(=O)c2[nH]cnc2C(=O)Nc2ccc(CNC(=O)OC(C)(C)C)cc2)cc1	?	1.9%	i	2.31µM*	i	·	1.12µM*	25µM*	?	?	?	·
COc1ccc(C(=O)Nc2cc3c(cc2N2CCCCC2)n(C)c(=O)n3C)cc1OC	?	-39.2%	i	-6.7%	i	100.0%	?	8.8%	?	-1.7%	-0.1%	-1.8%
Cc1c(CCO)c(=O)n(C)n1C(=O)c1ccc(Cl)cc1	4.6%	-17.3%	i	14.6%	i	·	·	·	·	·	·	·
Cc1cccn2c(CNCC3(c4ccccc4)CCCC3)c(C(=O)N3CCOCC3)nc12	33.9%	-0.1%	?	2.91µM*	i	·	?	12.5µM*	-8.7%	25µM*	?	·
COc1cc2cnc(-c3ccccc3)c(C(=O)c3ccc(OCc4ccccc4)cc3)c2cc1OC	-1.0%	17.4%	i	2.59µM*	i	·	9.96µM*	12.5µM*	?	11.2µM*	-0.4%	·
O=c1c2ccccc2oc2c1ccc1ccccc12	-19.0%	10.9%	i	?	i	·	·	·	·	·	-1.1%	·
CC(CCc1ccccc1)NC(=O)C1CCCN(c2nnc(-n3cccc3)s2)C1 (configuration not stated)	22.3%	2.0%	i	?	i	·	·	·	·	·	·	·
CN(C(=O)COC(=O)CN1C(=O)c2ccccc2C1=O)c1c(N)n(Cc2ccccc2)c(=O)[nH]c1=O	-2.5%	-3.0%	i	-1.7%	i	·	·	·	·	·	·	·
CCCCCCC[C@@H](C/C=C/CCC(=O)N(C)C/C(=C/Cl)C/C(=C\C(=O)N1CC(OC)=CC1=O)OC)OC	?	?	?	?	i	·	·	·	·	·	?	·
